Tgondii IFNg: inhibitors of Toxoplasma gondii growth with IFN-gamma | Toxoplasma gondii growth in IFN-gamma-treated host cells; stronger effect = lower value | 69,000 tested, 3.8% active | activity change, negative = inhibition, % (test concentration not listed); in the data active = activity change below about -70%, passing the limit was not always enough;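 note: host cells are HeLa cells infected with Toxoplasma gondii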
* marks the source's active call; other numbers are inactive results; ! = not active in a repeat. This excerpt belongs to a sample that is enriched for hits.

`O=C1N(Cc2cccc(F)c2)CCC12CCN(S(=O)(=O)C1CC1)C2` (stereo unspecified) gave Tgondii IFNg -4.
`COc1ccc(C(=O)N2CCc3c([nH]c4ccccc34)C2c2ccc(Cl)cc2)cc1OC` (stereo unspecified) gave Tgondii IFNg 12.
`Nc1ncnc2nc[nH]c12` gave Tgondii IFNg 6.
Screening O=C(O)c1cccc(CC2CCN(C(=O)Cc3cccnc3)CC2)c1 returned Tgondii IFNg -51.
`Cc1ccc(C)c(C(=O)Nc2ccc(-c3nc(Cn4nc(C)cc4C)c(C)o3)cc2)c1` gave Tgondii IFNg -75*.
`CCc1csc(CNC2CCN(CC(C)C)CC2)n1` gave Tgondii IFNg 0.
For Cc1cccc(CN2CCc3onc(CN(C)C)c3C2)n1 the results were Tgondii IFNg -2.
For O=C1CCC2(CCN(c3ncccn3)CC2)N1CC1CC1 the results were Tgondii IFNg 128.
COc1ccc(CNC(=O)Cn2ncc3c(N4CCCCCC4)ncnc32)cc1OC was read as Tgondii IFNg -50.
Screening COc1ccccc1N1CCN(C(=O)Nc2ccc(F)cc2)CC1 returned Tgondii IFNg -22.
`Oc1ccc(-c2nc(-c3ccc(F)cc3)c(-c3ccncc3)[nH]2)cc1` gave Tgondii IFNg -80*.
`COc1ccccc1NC(=O)Cn1c(=O)cc(-c2nc(C3CC3)no2)c2ccccc21` gave Tgondii IFNg -8.
Screening CC(=O)O[C@@H]1C[C@@]2(C)C(CC[C@@H]2C(C)=O)C2CCC3=CC(=O)CC[C@]3(C)C21 (stereo partly specified) returned Tgondii IFNg 13.
CCn1c(=O)c2ccccc2n(CC(=O)c2ccc(OC)c(OC)c2)c1=O was read as Tgondii IFNg 86.
Cc1noc(C)c1C(=O)N1CCC2(CC1)C(=O)N(C)CCN2CC(C)C was read as Tgondii IFNg -11.
Screening COc1ccc(CN2CCC(OCc3cccnc3)CC2)c(F)c1 returned Tgondii IFNg 2.
Screening COc1ccc(-c2nc(N3CCc4ccccc4C3)c3ccccc3n2)cc1 returned Tgondii IFNg 63.
`CN(Cc1ccc(C(=O)Nc2ccc3c(c2)CC(=O)N3)cc1)CC1CCCO1` (stereo unspecified) gave Tgondii IFNg 12.
`O=C1NCC2(CCCN(Cc3cnc(C4CCCCC4)nc3)CC2)O1` (stereo unspecified) gave Tgondii IFNg 5.
`O=C(c1ccc2c(c1)OCO2)N1CCc2c([nH]c3ccccc23)C1c1ccccc1` (stereo unspecified) gave Tgondii IFNg -98*.
Screening NCC1Cc2cc(-c3ccccc3OCCn3ccnc3)cc(Cl)c2O1 (stereo unspecified) returned Tgondii IFNg -81*.
`CN(C)CC[C@H](CSc1ccccc1)Nc1ccc(S(=O)(=O)NC(=O)c2ccc(N3CCN(Cc4ccccc4-c4ccc(Cl)cc4)CC3)cc2)cc1[N+](=O)[O-]` gave Tgondii IFNg -76*.
For COc1ccc(S(=O)(=O)NCc2ccco2)cc1C the results were Tgondii IFNg -6.
For c1ccc2nc3c(cc(N4CCOCC4)c4ccccc43)nc2c1 the results were Tgondii IFNg -104*.
`CC(c1cccc(-c2ccc3[nH]c(=O)[nH]c(=O)c3c2)c1)N1CCCC1` (stereo unspecified) gave Tgondii IFNg -71*.
For COc1ccc(-c2nc(C)c(CCNS(=O)(=O)c3ccc(Oc4ccccc4)cc3)s2)cc1OC the results were Tgondii IFNg -97*.
For c1ccc(Nc2ncnc3ccccc23)cc1 the results were Tgondii IFNg -61.
Screening Cc1ccc(-c2nc(CN3C(=O)C(O)(c4ccccc4)c4ccccc43)c(C)o2)cc1 (stereo unspecified) returned Tgondii IFNg -65.
`Cc1ccc(NC(=O)Cn2c(=O)cc(-c3nc(C)no3)c3ccccc32)c(C)c1` gave Tgondii IFNg 7.
For O[C@@H]1CN(Cc2cccc3cccnc23)CC[C@H]1c1ccc(F)cc1 the results were Tgondii IFNg 17.
`CCOc1ccc(-c2nc3c(s2)CN(S(=O)(=O)c2ccccc2)CC3)cc1` gave Tgondii IFNg -49.
For Cc1cc(OC(C(=O)O)c2ccccc2)c2c(C)c(Cc3ccccc3)c(=O)oc2c1 (stereo unspecified) the results were Tgondii IFNg 8.
`C[C@H](NC(=O)Cc1cc(F)cc(F)c1)C(=O)N[C@@H]1C(=O)N(C)c2ccccc2-c2ccccc21` gave Tgondii IFNg -83*.
`CC(C)(C)c1cnc(CSc2cnc(NC(=O)C3CCNCC3)s2)o1` gave Tgondii IFNg -72*.
COC(=O)c1c(NCCN2CCCc3ccccc32)c2cccc(Cl)c2[nH]c1=O was read as Tgondii IFNg -4.
For COc1ccc(-c2cc(C3CCN(C(C)=O)CC3)ccn2)cc1 the results were Tgondii IFNg 74.
For O=C(C1CCOCC1)N1C[C@@H](c2ccccc2)[C@@]2(CCNC2=O)C1 the results were Tgondii IFNg 35.
`CS(=O)(=O)n1nc(-c2cccnc2)nc1NCc1ccc(Cl)cc1` gave Tgondii IFNg 3.
CSc1ccc(C2c3[nH]c4ccccc4c3CCN2C(=O)CCc2cccs2)cc1 (stereo unspecified) was read as Tgondii IFNg -85*.
c1ccc(-n2nccc2-c2nccn2C2CCSC2)cc1 (stereo unspecified) was read as Tgondii IFNg -2.
For Fc1cccc(Cl)c1CSCc1nc2ccccc2[nH]1 the results were Tgondii IFNg -7.
Screening Cc1cc(C)nc(N(C)CCCc2cnn(C)c2)n1 returned Tgondii IFNg 2.
Screening CCCc1cc(C(=O)N2CCCn3nc(C(=O)OC)cc3C2)n(C)n1 returned Tgondii IFNg -1.
For Cc1cc(C)c2[nH]c(C(=O)N3CCOC(C(F)(F)F)C3)c(C)c2c1 (stereo unspecified) the results were Tgondii IFNg -22.
COc1ccc(-c2nnc(-c3nc(NCc4cccc(C)c4)c4ccccc4n3)o2)cc1 was read as Tgondii IFNg -48.
`CCCc1ccc(C(=O)N2CCC3(CC2)COCCN(Cc2ccncc2)C3)cc1` gave Tgondii IFNg -14.
`CCCC(=O)N1CCCC1c1ncc(C(=O)Nc2ccccc2OC)c(C)n1` (stereo unspecified) gave Tgondii IFNg -8.
Cc1ccc(NC(=O)c2snc3c(=O)[nH]cnc23)cc1 was read as Tgondii IFNg -111*.
CCn1c(N2CCC(C(=O)NCC(N)=O)CC2)nc2ccccc21 was read as Tgondii IFNg -21.
Screening CCN1C(=O)N(Cc2cccc(OC)c2)C(=O)C12CCN(Cc1nc3ccccc3nc1C)CC2 returned Tgondii IFNg 9.
Screening Cc1cc(C)n(Cc2nc(-c3ccc(NC(=O)C4CCCO4)cc3)oc2C)n1 (stereo unspecified) returned Tgondii IFNg 104.
`CCCc1cc(CNC(=O)c2cc(-c3cccs3)no2)on1` gave Tgondii IFNg -4.
`CCN1c2cc(C)ccc2-n2cccc2C12CCN(C(=O)Nc1ccccc1C)CC2` gave Tgondii IFNg 15.
Screening O=C(NC1CC1)c1cc2n(n1)CCCNC2 returned Tgondii IFNg -8.
Screening COC1COC2(CCCN(C(=O)c3ccoc3)C2)C1 (stereo unspecified) returned Tgondii IFNg -33.
For O=c1[nH]nc(CCn2ccnc2C2CCOC2)[nH]1 (stereo unspecified) the results were Tgondii IFNg -3.
`CCOc1ccccc1OCCN[C@H](C)Cc1ccc(OC)c(S(N)(=O)=O)c1` gave Tgondii IFNg 16.
